A word on the inhibition: it is the drop in the measured response relative to a control, in per cent.

Hit rate of the full screen: of about 360,000 compounds, about 3,600 (1%) were called active. This excerpt belongs to a sample that is enriched for actives. A number with no mark means an inactive call.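 How the source made its calls: active means compounds whose plate-normalised and pattern-corrected inhibition of the luciferase reporter signal at the single screening dose is 50% or more; inactive means the rest.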

The test is described as follows: inhibitors of TROY-driven NF-kB signaling, primary screen, Q293 LMP1-TROYcd cells, NF-kB luciferase, uHTS (AID 1347056). To be noted: Q293 LMP1-TROYcd NF-kB luciferase reporter, 4 h; at 10 µM; active compounds read high. Background: Reporter assays use an easily measured gene product as a stand-in for the process of interest.
For the compound `C=CCC1(CC=C)CCCN1C(=O)CC1C(=O)NCCN1Cc1ccccc1OC` (stereo not given), the inhibition is -17.8%.

On to `COc1cc2c(cc1OC)C(C)N(S(=O)(=O)c1cnc(Cl)c(Cl)c1)CC2` (stereo not given), for which the inhibition was 62.8% (active).

`COC(=O)c1sccc1NC(=O)CSc1ccccc1NS(=O)(=O)c1cc(Cl)ccc1Cl`: the inhibition is 51.4% (active).

As to `CCOC(=O)CN(C)S(=O)(=O)c1ccc(-c2cc(C(=O)OC)sc2C(F)(F)F)cc1`, the inhibition is 87.2% (active).

As for `Cc1cc(C(=O)COc2ccccc2Cl)c(C)n1C1CC1`, the inhibition is -42.6%.

Take `CN(CCC(=O)Nc1cc(S(=O)(=O)N(C)C)ccc1Cl)CC(=O)Nc1ccc(F)cc1`: the inhibition is 1.42%.

On to `COc1cccc(NC(=O)COC(=O)c2ccc3ccccc3n2)c1`, for which the inhibition is -23.3%.

As to `COc1ccc(C2C(C#N)=C(N)Oc3cc(N)ccc32)cc1OC` (stereo not given), the inhibition is -32.5%.

Turning to `CCC1Nc2ncnc(N3CCN(c4ccccc4)CC3)c2N(Cc2ccc(Cl)cc2)C1=O` (stereo not given), the inhibition was 18.3%.

Take `CC(Sc1nncn1C)C(=O)Nc1ccccc1-c1ccccc1` (stereo not given): the inhibition was -16.4%.

As to `CC(=O)c1c(C)[nH]c(C(=O)OCC(=O)Nc2c(C)cccc2C)c1C`, the inhibition is 14.6%.

In the case of `Cc1ccc(-c2cc(N)on2)cc1`, the inhibition was -41.2%.

As to `C=CCc1c(C)nc2cc(-c3ccccc3)[nH]n2c1=O`, the inhibition was -9.98%.

Turning to `NC(=O)C1CCN(C(=O)COc2ccc3c4c(c(=O)oc3c2)CCC4)CC1`, the inhibition is -10.9%.

For the compound `COc1cccc2c1C(=O)c1c(O)c3c(c(O)c1C2=O)CC(O)(C(C)=NNC(=O)c1ccc(Cl)c(Cl)c1)CC3OC1CC(N)C(O)C(C)O1` (stereo not given), the inhibition was 69.6% (active).

As to `C/C(CC(=O)Nc1ccc(C)cc1C)=N\NC(=O)C(C)C`, the inhibition was 7.58%.

As for `CC(=O)N1CCCc2cc(S(=O)(=O)N3CCCC(C(=O)N4CCN(c5cccc(Cl)c5)CC4)C3)ccc21` (stereo not given), the inhibition was 54.2% (active).

With `COc1cccc(/C=C/c2ccc3ccccc3n2)c1OC(C)=O`, the inhibition was 54.2% (active).

For the compound `Cc1nnc(OCC(=O)NCCC2=CCCCC2)c2ccccc12`, the inhibition was -8.28%.

In the case of `O=C(Nc1cccnc1)c1noc2c1CCCCC2`, the inhibition is 64.2% (active).

For `Cc1ccc2nc(SCc3nnc(-c4ccccc4[N+](=O)[O-])o3)c(C#N)cc2c1`, the inhibition is 2.86%.

Turning to `COc1cc(/C=C(/NC(=O)c2ccc(Cl)cc2Cl)C(=O)O)cc(OC)c1OC`, the inhibition is 18.8%.

`CCOC(=O)c1ccc(NC(=S)N2CCN(c3ccccn3)CC2)cc1`: the inhibition was -15.3%.

For the compound `COc1cc(C(=O)OCC(=O)N(CC(C)C)C2CCS(=O)(=O)C2)ccc1OCC(C)C` (stereo not given), the inhibition was 6.44%.

As to `CC(=O)Nc1cncc(-c2ccccc2CO)n1`, the inhibition is -15.3%.

Take `CCN(CCCNC(=O)C1CCN(S(=O)(=O)c2cnc[nH]2)CC1)c1ccccc1`: the inhibition was -0.34%.

`Fc1ccc2nc(-c3ccccc3)nc(SCc3nnc(-c4ccccc4)o3)c2c1`: the inhibition is -9.52%.

As for `CN1CCN(C(=O)c2ccc(-c3ccc(Br)cc3)o2)CC1`, the inhibition is -59.3%.

Take `Cc1cc(Cl)c(S(=O)(=O)NCC2CCCO2)cc1OCC(N)=O` (stereo not given): the inhibition was -1.29%.

Regarding `COc1ccc(C(=O)OCC(=O)Nc2cccc(C(C)=O)c2)cc1OC`, the inhibition is 10.5%.

For `COc1cc(NC(=O)COc2ccccc2Cl)ccc1NC(=O)C(C)C`, the inhibition was -6.06%.

Take `COC(=O)c1sc(NC(=O)c2ccc(OC)cc2OC)nc1C`: the inhibition was 66.7% (active).

Consider `Cc1ccc(C2=NN(C(=O)COc3ncnc4ccccc34)C(c3ccco3)C2)cc1` (stereo not given), for which the inhibition is 3.07%.

In the case of `C=CCSc1nc2c(c(=O)[nH]1)C(C(C)C)C(C#N)=C(N)O2` (stereo not given), the inhibition is 9.46%.

With `COc1ccc(/C=C/c2noc(-c3ccccc3OC(C)=O)n2)cc1`, the inhibition is 48.6%.

`COc1ccc(C(=O)O)cc1S(=O)(=O)NCc1cccnc1`: the inhibition was -5.43%.

For the compound `CC(C)c1cc(C(=O)O)on1`, the inhibition is -0.05%.

Take `Cc1ccc(OCCCC(=O)Nc2ccc(N3CCOCC3)cc2)cc1`: the inhibition was 6.99%.

For the compound `O=C(Nc1ccc2c(c1)OCO2)C1CC1(Cl)Cl` (stereo not given), the inhibition was -31.7%.

In the case of `CSc1nc(N(C)NC(=O)c2cccc(C)c2)c2ccccc2n1`, the inhibition is 25.9%.

Turning to `CC(=O)Nc1c2c(nn1-c1cccc(C)c1)CSC2`, the inhibition was -5.25%.

As for `CCCN(CCC)S(=O)(=O)c1cc2c(cc1Br)CCN2C(=O)CC`, the inhibition was 22.4%.

In the case of `O=C(Nc1sc2c(c1-c1nc3ccccc3[nH]1)CCCC2)C1CC1`, the inhibition was -11.2%.

Regarding `Cc1ccc(C2=NN(C(=O)CSc3nc(N)cc(N)n3)C(c3ccco3)C2)cc1` (stereo not given), the inhibition was -20.4%.

As for `O=C(Nc1cc(Cl)ccc1N1CCOCC1)c1ccc(N2CCCC2=O)cc1`, the inhibition was 70.3% (active).

Take `O=C(O)CSCC(=O)Nc1ccc(C(F)(F)F)cc1`: the inhibition is 5.82%.

`Cc1onc(-c2ccc(Cl)cc2)c1-c1ccnn1S(=O)(=O)c1ccc(Cl)cc1`: the inhibition was -10.7%.

Take `COC(=O)[C@]1(C)N[C@H](CN(C)C(=O)c2ccc(C(C)(C)C)cc2)[C@@H]2C(=O)N(C)C(=O)[C@@H]21`: the inhibition was -13.4%.

As for `CCOC(=O)c1c(C)[nH]c(C)c1C(=O)CSc1nc(N)cc(N)n1`, the inhibition was 4.52%.

On to `CC(=O)c1c(C)[nH]c(C(=O)COC(=O)c2cccc(S(=O)(=O)N(C)c3ccccc3)c2)c1C`, for which the inhibition was 71% (active).

Take `Cc1cccc(-n2c(SCC(N)=O)nc3c(c2=O)C2(CCCCC2)Cc2ccccc2-3)c1`: the inhibition is 51% (active).

On to `O=C(CSc1nc(Nc2ccccc2)nc(N2CCOCC2)n1)Nc1cc(Cl)ccc1O`, for which the inhibition is 64.7% (active).

In the case of `CN(C)S(=O)(=O)c1ccc(Oc2ccc(S(=O)(=O)N(C)C)cc2)cc1`, the inhibition is -1.31%.

Take `Cc1ccc2c(C)c(C(=O)N3CCN(c4ccncc4)CC3)oc2c1C`: the inhibition was 5.65%.

For `Cc1sc(NC(=O)C2=COCCO2)c(C#N)c1C`, the inhibition is -29.2%.

As to `CC(=O)Nc1ccc(C(=O)CSc2nc3ccc(C)cc3[nH]2)cc1`, the inhibition was -46.4%.

`N#CC(Cc1cc2ccccc2n1S(=O)(=O)c1ccccc1)OCc1ccccc1` (stereo not given): the inhibition is -2.35%.

In the case of `C/C(=N\Nc1nc(Nc2ccccc2)nc(N2CCOCC2)n1)c1cccs1`, the inhibition is -8.45%.

For the compound `COc1ccc(C2=NO[C@@H]3C(=O)N(Cc4ccccc4)C(=O)[C@H]23)cc1OC`, the inhibition is -14.4%.

As to `CC(C)C[C@H]1CNC(=O)C(=O)N1C[C@H]1CCCN1C[C@H](Cc1ccc(O)cc1)N1C[C@H](CC(C)C)N(CC2CCCCCC2)C(=O)C1=O`, the inhibition is -20.6%.

Turning to `CCOC12CC(C)(C)CC(C)(CC3=C1C(=O)CC(C)(C)C3)C2` (stereo not given), the inhibition is 8.44%.

Consider `O=C(Nc1ccc(N2CCOCC2)nc1)c1c(F)cccc1F`, for which the inhibition was -14.2%.

As for `O=C1COc2ccc(C(=O)CSc3ccc(Br)cc3)cc2N1`, the inhibition is 6.67%.

As for `COc1ccc(N(CC(=O)NC(C)(C)C)C(=O)c2ccco2)cc1`, the inhibition was -5.86%.

As for `Cc1cc(C(C)(C)C)cc(C)c1N`, the inhibition was 2.63%.

Take `COc1ccc(-c2cc(C(=O)N(C)Cc3ccc(OC)c(OC)c3OC)c3ccccc3n2)cc1OC`: the inhibition is 19.6%.

For the compound `CCCCOc1ccc(CON(C(C)=O)C(C)=O)cc1Cl`, the inhibition was -35.4%.

With `Cc1ccc(-n2c(SCC(=O)N3CCC(C(=O)O)CC3)nc3ccccc3c2=O)cc1C`, the inhibition was 28.8%.

In the case of `COC(=O)[C@@H]1C[C@H]2CC[C@H](O)C[C@H]2N1Cc1ccc(N2CCN(C)CC2)cc1`, the inhibition was 4.5%.

As to `CN(c1ccccc1)S(=O)(=O)c1ccc(Cl)c(C(=O)OCC(N)=O)c1`, the inhibition was -2.16%.

In the case of `COc1ccc(N(CC(=O)Nc2cc(OC)cc(OC)c2)S(=O)(=O)c2c(C)n[nH]c2C)cc1`, the inhibition was -9.7%.

On to `C=CCSc1nsc(NC(=O)Nc2cccc(C(C)=O)c2)n1`, for which the inhibition is 55.9% (active).

As for `O=C(Nc1ccccc1Cl)c1ccccc1S(=O)(=O)c1ccccc1[N+](=O)[O-]`, the inhibition is -26.1%.

Turning to `CCCC(C)C(=O)NCc1ccncc1` (stereo not given), the inhibition is 8.22%.

Take `O=C(Nc1cc(-c2nn(CC(=O)N3CCCCC3)c(=O)c3ccccc23)ccc1N1CCOCC1)c1ccc(Cl)cc1`: the inhibition was -10.6%.

For the compound `CN(CCc1ccccn1)C(=O)c1ccc(OC2CCN(CCc3ccccc3)CC2)cc1`, the inhibition is -24%.

Turning to `CN1c2ccc([N+](=O)[O-])cc2C(C)(C)C12C=Cc1cc(C(=O)O)ccc1O2` (stereo not given), the inhibition is 4.3%.

On to `OCCCNc1nccc(-c2cc(Nc3cccc(Cl)c3)ncn2)n1`, for which the inhibition is 54.1% (active).

For the compound `Cc1ccc(SCC(=O)Nc2ccc3c(c2)OCCO3)cc1`, the inhibition was -62.5%.

Turning to `Cc1ccc(S(=O)(=O)N(CC(=O)Nc2cccc([N+](=O)[O-])c2)Cc2ccc(Cl)cc2)cc1`, the inhibition is 44.3%.

For the compound `O=C(CNC(=O)OCc1ccccc1)Oc1cc2oc(=O)cc(-c3ccccc3)c2cc1Cl`, the inhibition is 50.4% (active).

Turning to `CC(=O)Nc1ccc(S(=O)(=O)N2CCC(N(C)CCC(C)C)CC2)cc1`, the inhibition is 15.7%.

With `O=C(N=C1SC2CS(=O)(=O)CC2N1Cc1ccccc1)c1ccccc1` (stereo not given), the inhibition is -0.57%.

Regarding `COc1ccc(N2CCN(CCCNC(=O)C3CCN(S(=O)(=O)N4CCOCC4)CC3)CC2)cc1`, the inhibition is 91.5% (active).

On to `COC(=O)c1ccccc1NC(=O)Cn1nc(C(F)(F)F)c2c1CCC2`, for which the inhibition was -27%.

For the origin of these results see PubChem BioAssay AID1347056 (Sanford-Burnham Center for Chemical Genomics, 2019).
